From PubChem
CBX7 AlphaScr: CBX7 chromodomain binding inhibitors, primary screen, biochemical, AlphaScreen | AlphaScreen His6-CBX7 / biotin-H3K27me3 peptide binding; hits give low values | normalised signal (fraction of DMSO) (concentration not given with the values) | Chromobox protein homolog 7 (Homo sapiens), O95931 | hit rate 1.1% among 66,000; in the data active means normalised signal below about 0.5
Target sequence (O95931 whole entry, looked up): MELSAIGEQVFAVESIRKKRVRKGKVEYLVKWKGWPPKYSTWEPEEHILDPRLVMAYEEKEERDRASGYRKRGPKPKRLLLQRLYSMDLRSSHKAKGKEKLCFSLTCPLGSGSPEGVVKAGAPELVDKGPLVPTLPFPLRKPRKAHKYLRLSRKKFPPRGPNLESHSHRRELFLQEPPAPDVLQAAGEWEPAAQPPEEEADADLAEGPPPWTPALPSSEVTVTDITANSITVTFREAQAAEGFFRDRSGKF
An asterisk follows results filed as active; ! = a repeat was not active. The full list was thinned out, with hits kept by preference.

SMILES	CBX7 AlphaScr
COc1cc(NC(=O)Cc2ccc(OC)c(OC)c2)c2ncccc2c1	1.04
Cc1ccc(NC(=O)C2CCCN2S(=O)(=O)c2ccc3c(c2)CCC(=O)N3)cc1C (stereo unspecified)	1.03
COc1ccc(C(O)Cn2c(=N)n(CCCN(C)C)c3ccccc32)cc1 (stereo unspecified)	0.947
O=C(Nc1cccc(-c2nnc(-c3ccccc3)o2)c1)c1cccc(S(=O)(=O)N2CCOCC2)c1	1.01
Cc1cccc2nc(-c3ccccn3)c(Nc3ccc4c(c3)OCO4)n12	0*
CCC(=O)N1c2ccc(S(=O)(=O)Nc3cccc(OC)c3)cc2CC1C (stereo unspecified)	1.22
Cc1c(C(=O)NCc2ccccn2)oc2ccc(S(=O)(=O)N3CCCC3)cc12	1.01
Cc1ccc(NC(=O)Nc2ccc(Cl)cc2)nc1	0.645
CCc1nnc(NC(=O)c2ccc(S(=O)(=O)N3CC(C)OC(C)C3)cc2)o1 (stereo unspecified)	0.669
Cc1cccc2nc(-c3ccsc3)c(Nc3ccc4c(c3)OCO4)n12	0.78
O=C(O)c1c[nH]c2ccc(S(=O)(=O)NCc3ccc4c(c3)OCO4)cc2c1=O	0.477*
CCOc1ccccc1NC(=O)CSc1nccn1-c1cccc(Cl)c1	0.286*
CCOc1ccc(NC(=O)c2c(NCc3cccs3)sc3c2CCCCC3)cc1	0.442*
CCn1cnc2cc(NCc3ccc(Cl)cc3)ccc21	0.888
Cc1ccc(F)cc1Nc1nc(Cc2ccccc2)nc2sc3c(c12)CCCC3	1.02
Cc1cccc(N2CCN(C(=O)c3cc(-c4ccncc4)nc4ccccc34)CC2C)c1 (stereo unspecified)	0.406*
Cn1c(C(=O)Nc2ccc3c(c2)OCCO3)cc2sc(Cl)cc21	0.979
CS(=O)(=O)CC[C@@H](C(=O)Nc1cccc(F)c1)N1Cc2ccccc2C1=O	1.09
CCOC(=O)c1cnc2ccc(C)cc2c1Nc1cccc(C)c1	0.992
Cc1ccc2cc(CCNC(=O)CCc3ccccc3)c(=O)[nH]c2c1	1.09
CCN(Cc1ccccc1)S(=O)(=O)c1ccc(C(=O)Nc2nnc(C3CC3)o2)cc1	0.71
O=C1Nc2ccccc2SC(c2ccccc2)C1O (stereo unspecified)	0.193*
Clc1ccc(CSc2nc3ccccc3o2)cc1Cl	1.49
Cc1ccc(N(CC(=O)Nc2ccc(C(C)C)cc2)S(=O)(=O)c2c(C)nn(C)c2C)cc1	1.1
COc1ccc(-c2cc(C(=O)Nc3ccc(Br)cc3)c3ccccc3n2)cc1	0.974
SMILES	CBX7 AlphaScr
O=C(COc1cccc(Cl)c1)Nc1ncc(Cc2ccccc2)s1	1.15
CSCC[C@@H](C(=O)Nc1cccc(F)c1)N1Cc2ccccc2C1=O	0.488*
CC1CCN(C(=O)c2cc3ccccn3n2)CC1	1.19
CCCC(=O)NC(c1ccc(OC)cc1)c1cc(Cl)c2cccnc2c1O (stereo unspecified)	0.776
COc1ccccc1NC(=O)c1cc2c(n(-c3ccccc3)c1=O)CC(C)(C)CC2=O	1.04
CCN1CCN(c2ccc(Nc3nc(C)nc4cc(Cl)ccc34)cc2)CC1	0.981
C=CCN1C(=O)c2ccccc2Sc2ccc(C(=O)NCc3ccc(OC)cc3)cc21	0.934
Cc1cccc2nc(-c3cccnc3)c(Nc3ccc(C(C)C)cc3)n12	0.869
O=C(Cn1nc(Cc2cccnc2)c2ccccc2c1=O)Nc1nccs1	0.936
COc1ccc(-c2nc3cc(NC(=O)c4ccc5ccccc5c4)ccc3o2)cc1	1.03
CCOC(=O)c1cnc2c(C)cc(Cl)cc2c1Nc1ccc(N2CCOCC2)cc1	0.257*
CCC(=O)Nc1nc(C)c(-c2csc(Nc3cc(OC)ccc3OC)n2)s1	0.496*
COc1cccc(CNS(=O)(=O)c2ccc3[nH]cc(C(=O)O)c(=O)c3c2)c1	0.897
O=C(Nc1ccc(Cl)cc1)c1cccc2c1C(=O)N(C1CCCCC1)C2	0.926
COc1cc2c(cc1OC)C1C(C(=O)Nc3ccc(Cl)cn3)c3ccccc3C(=O)N1CC2 (stereo unspecified)	0.933
CCOc1ccc(S(=O)(=O)NCCc2c(C)[nH]c3ccc(C)cc23)cc1	0.965
COc1ccc(N2CCC(CNC(=O)Nc3ccccc3)C2)cc1 (stereo unspecified)	0.766
CCOC(=O)c1c(NC(=O)CCl)sc(C(=O)N2CCCCC2)c1C	0.846
COc1ccc(C(=O)Nc2ncc(Cc3ccc(F)cc3)s2)cc1OC	0.998
COc1ccccc1CNC(=O)c1ccc2c(c1)nc(C)n2-c1cccc(F)c1	1.03
Cc1ccc(Nc2nc(-c3c(C)nc4ccccn34)cs2)cc1	0.896
O=C(O)c1ccc(S(=O)(=O)c2ccc3c(c2)C(=O)N(c2ccncc2)C3=O)cc1	0.977
COc1ccc(/C=C\c2onc(C)c2S(=O)(=O)N2CCC(C(=O)Nc3cccc(C)c3)CC2)cc1	1.02
Cc1ccc(C)c(-c2[nH]c(-c3ccc(O)cc3)nc2-c2ccccc2)c1	0.58
COc1ccc(N2CCN(C3CC(=O)N(c4cccc(Cl)c4)C3=O)CC2)cc1 (stereo unspecified)	1.06
SMILES	CBX7 AlphaScr
N#Cc1nc(COc2ccccc2F)oc1N1CCCCCC1	0.561
COc1ccc(Nc2cc(C(=O)NC3CCC(C)CC3)c3ccccc3n2)c(OC)c1 (stereo unspecified)	0.798
O=C(NCc1ccccn1)c1ccc2c(=O)n(CCc3ccccc3)c(=O)[nH]c2c1	0.903
N#Cc1nc(COc2ccc(Br)cc2)oc1N1CCN(Cc2ccccc2)CC1	0.652
COc1ccc(-c2csc(Nc3ccc4c(c3)OCO4)n2)cc1Br	0.325*!
COc1ccc(C2=NS(=O)(=O)c3ccccc3N2)cc1OC	1.17
COc1cc(OC)cc(-c2nnc(NC(=O)c3ccc(S(=O)(=O)N(C)Cc4ccccc4)cc3)o2)c1	0.0762*
CCOc1ccccc1C1CC(c2cccs2)Nc2ncnn21 (stereo unspecified)	0.984
Cc1nnc(Sc2cc(C(=O)N3CCOCC3)c3ccccc3n2)s1	1.04
Cc1cccc(NC(=O)CSc2nccn2-c2cccc(Cl)c2)c1C	0.466*
Cc1sc2ncn(CC(=O)NCC(=O)NCCN3CCOCC3)c(=O)c2c1C	1.17
COc1ccc(C(=O)N2CCNc3ccccc3C2)cc1OC	0.972
Cc1ccccc1Cn1c(CNC(=O)Cc2ccccc2)nc2ccccc21	1.18
Oc1c(C(Nc2ccccc2)c2ccccc2)ccc2cccnc12 (stereo unspecified)	0.237*
COc1ccc(-c2nc(-c3cccs3)[nH]c2-c2ccccc2)cc1OC	0.894
CCOC(=O)c1cnc2c(C)cc(C)cc2c1Nc1ccc(C)cc1	1.3
c1ccc(C(c2ccccc2)c2nc(-c3cccnc3)no2)cc1	0.321*
O=C(NCCN=C1NS(=O)(=O)c2ccccc21)c1ccc(Cl)cc1	0.989
CCCN1Cc2cccc(C(=O)NCc3ccc(F)cc3)c2C1=O	1.06
CC1CC(C)CN(S(=O)(=O)c2ccc(C(=O)Nc3nnc(C4CC4)o3)cc2)C1 (stereo unspecified)	0.0653*
Cc1cccc2nc(-c3ccc(Cl)cc3)c(Nc3ccc4c(c3)OCO4)n12	0.677
COc1ccccc1NC(=O)CSc1oc(-c2ccc(C)cc2)nc1S(=O)(=O)c1ccccc1	0.916
COc1ccc(S(=O)(=O)NCCc2c(C)[nH]c3ccc(C)cc23)c2ccccc12	0.8
CC1(C)NC(=O)N(CC(O)COc2ccccc2Br)C1=O (stereo unspecified)	1.02
COc1ccccc1N1CCN(Cc2nc(-c3ccccc3)no2)CC1	1
Cc1nnc(NC(=O)c2ccc(S(=O)(=O)N3CCOCC3)cc2)o1	0.51
